Compound activity from PubChem.
ADAM17 inh: inhibits human ADAM17 | inhibition, % at 6.95 µM | P78536 | 370,000 compounds, 0.83% hits | recombinant ADAM17, EDANS/DABCYL FRET peptide cleavage | AID 720648;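 active = inhibition above the mean of compounds lying between control limits plus 3 SD, set per campaign, cut at about 8.5% in these data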
Target sequence (P78536 215-824 limits assumed): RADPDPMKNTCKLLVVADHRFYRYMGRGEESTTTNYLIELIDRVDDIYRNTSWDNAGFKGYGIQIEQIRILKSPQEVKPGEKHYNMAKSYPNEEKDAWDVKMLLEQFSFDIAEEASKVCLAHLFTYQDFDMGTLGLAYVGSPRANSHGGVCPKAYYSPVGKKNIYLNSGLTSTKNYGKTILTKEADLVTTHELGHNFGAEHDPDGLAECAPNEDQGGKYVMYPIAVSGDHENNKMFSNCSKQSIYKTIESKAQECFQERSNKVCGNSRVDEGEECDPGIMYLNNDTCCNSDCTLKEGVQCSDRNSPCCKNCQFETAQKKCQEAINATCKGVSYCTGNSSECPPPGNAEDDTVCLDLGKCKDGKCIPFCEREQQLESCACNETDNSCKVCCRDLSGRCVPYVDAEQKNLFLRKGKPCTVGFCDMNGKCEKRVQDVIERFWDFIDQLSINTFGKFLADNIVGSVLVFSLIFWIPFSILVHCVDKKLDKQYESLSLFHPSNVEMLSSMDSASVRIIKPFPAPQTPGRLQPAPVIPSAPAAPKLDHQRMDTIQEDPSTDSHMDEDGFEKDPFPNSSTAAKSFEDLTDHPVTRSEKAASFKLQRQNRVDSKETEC
aDG glyco up: alpha-DG glycosylation activation; Pro5-aDG cells, alpha-DG glycosylation AlphaScreen (IIH6); 0% Pro5, 100% B10-LARGE cell signal; activation, % at 10 µM; 360,000 compounds, 0.22% hits; AID 624168;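 active = activation of at least 8% versus controls, or a plate z-score of at least 8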;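 note: Pro5 are CHO cells carrying HIG-tagged alpha-DG that lacks glycosylation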
ADAM10 inh: inhibitors of human ADAM10 | O14672 | recombinant ADAM10, EDANS/DABCYL FRET peptide cleavage, 3 h | inhibition, % at 7 µM | 370,000 compounds, 0.62% hits | AID 720582;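 active = inhibition above a per-campaign cutoff equal to the mean of compounds falling between control-based bounds plus 3 SD, cut at about 20% in these data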
FAS-TE inh: FAS thioesterase (human) inhibition; P49327; recombinant FAS-TE, OMFH fluorogenic substrate, fluorescence endpoint; inhibition, % at 15 µM; 360,000 compounds, 0.67% hits; AID 602261;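 active = compounds whose normalised, plate-corrected inhibition of enzyme fluorescence in the single-dose primary screen is 50% or more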
GRIN3A LBD mod: modulates the human NR3A ligand-binding domain | 340,000 compounds, 2.5% hits | NR3A LBD differential scanning fluorimetry, Tm shift; 0% = protein alone, 100% = glycine-bound protein | Tm shift relative to glycine control, % at 25 µM | AID 1259313;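 active = melting temperature shift of at least 10% of the positive control shift, at one fixed dose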
FAS-TE conf: FAS thioesterase (human) inhibition, confirmation; recombinant FAS-TE, OMFH fluorogenic substrate, fluorescence; inhibition, % at 15 µM; 2,300 compounds, 45% hits; shares compounds with FAS-TE inh;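 active = compounds inhibiting the enzyme by at least 50% at 15 µM in any one of the replicates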
Each line names hits and unclear results; the compound was inactive in the other large screens (follow-up assays come after a bar, where shown). Shown are actives, neighbours in structure and some others; about 4% of the full set was active somewhere.

CC1CN(C(=O)c2cc3cc([N+](=O)[O-])ccc3s2)CC(C)O1 (stereo not given)	none
COc1ccc([N+](=O)[O-])cc1NC(=O)C(C)OC(=O)CC1CCCC1 (stereo not given)	FAS-TE inh 79 | FAS-TE conf 61
Cc1ccc(S(=O)(=O)Nc2ccc3c(c2)C(=O)N([C@H](C)CO)C[C@H](C)[C@@H](CN(C)Cc2ccc(-c4ccccc4)cc2)O3)cc1	FAS-TE inh 81 (no result: ADAM17 inh, ADAM10 inh) | FAS-TE conf inactive
COc1ccccc1NS(=O)(=O)c1cccc(C(=O)N/N=C/c2c(C)nn(-c3ccccc3)c2N2CCCC2)c1	FAS-TE inh 62 | FAS-TE conf inactive
COc1ccc(NC(=O)N(Cc2ccc3c(c2)OCO3)C2CC(=O)N(c3ccc(OC)cc3)C2=O)cc1 (stereo not given)	none
Cc1c(Cl)c(=O)oc2cc(OCC(=O)N3CCCC(C)C3)ccc12 (stereo not given)	FAS-TE inh 64 | FAS-TE conf 63
CCOc1ccc(S(=O)(=O)Nc2ccc(C(=O)N/N=C/c3c(C)nn(-c4ccccc4)c3N3CCCC3)cc2)cc1	FAS-TE inh 55 | FAS-TE conf inactive
Cc1ccc(C)c(N2CCN(C3C(=O)Nc4ccccc4-n4nnnc43)CC2)c1 (stereo not given)	none (no result: FAS-TE inh, GRIN3A LBD mod)
Cc1ccc([N+](=O)[O-])cc1NC(=O)c1ccc(C(C)(C)C)cc1	FAS-TE inh 68 | FAS-TE conf 72
O=C(COc1ccc2c3c(c(=O)oc2c1)CCC3)N1CCN(c2ccccc2)CC1	FAS-TE inh 50 | FAS-TE conf 34
COc1ccc(C(C)=O)cc1Cn1c(C)c(C(=O)NCc2cccc(Cl)c2)sc1=O	none (no result: GRIN3A LBD mod)
Clc1ccc(Sc2cnc3ccccc3n2)cc1	none
Cc1nc(Sc2ccc(Br)cc2)c(C#N)c(C)c1[N+](=O)[O-]	FAS-TE inh 61 | FAS-TE conf inactive
Fc1ccc(N2CCN(/C=C/c3nnnn3-c3ccccc3)CC2)cc1	none
Cc1ccc(Cl)cc1N1CCN(C(c2ccc(C#N)cc2)c2nnnn2C2CCCC2)CC1 (stereo not given)	FAS-TE inh 69 | FAS-TE conf inactive
COc1c(/C=N/Nc2nc(N3CCCCC3)nc(N3CCCCC3)n2)cccc1[N+](=O)[O-]	none
COc1ccc(Cn2c(C)nc3ccc([N+](=O)[O-])cc3c2=O)cc1	FAS-TE inh 70 | FAS-TE conf 48
COc1ccccc1C1SCCN1S(=O)(=O)c1cccc(C(F)(F)F)c1 (stereo not given)	none
O=C(COc1ncnc2ccccc12)Nc1cccc([N+](=O)[O-])c1	none
CCOc1ccc(CN(C)CC(O)COC(c2ccc(OC)cc2)c2ccc(OC)cc2)cc1 (stereo not given)	none
O=[N+]([O-])c1ccc(-c2nc(NCC3CCCO3)c3ccccc3n2)cc1 (stereo not given)	FAS-TE inh 60 | FAS-TE conf inactive
CSCC[C@H](NC(=O)c1ccc(Cl)c([N+](=O)[O-])c1)c1nc2ccccc2[nH]1	FAS-TE inh 59 | FAS-TE conf 64
O=C(CCC(=O)Nc1ccc(Br)cc1)N/N=C/c1cc([N+](=O)[O-])ccc1O	FAS-TE inh 56 | FAS-TE conf 64
C/C(=N\NC(=O)c1nnn(-c2nonc2N)c1-c1ccc(Cl)c(Cl)c1)c1ccncc1	FAS-TE inh 55 | FAS-TE conf 56
O=C(CCC(=O)OCC(=O)c1ccc(-c2ccccc2)cc1)Nc1cccc(Cl)c1	none
COc1ccc(N(CC(=O)NC2CCCC2)C(=O)Cn2nnc(-c3ccc(C)o3)n2)c(OC)c1	none
CCOC(=O)c1c(NC(=O)C2C3C=CC(C3)C2C(=O)O)sc2c1CC(C)CC2 (stereo not given)	none
Cn1c(-c2ccccc2)cnc1NCc1cccc([N+](=O)[O-])c1	FAS-TE inh 71 | FAS-TE conf 67
COc1ccc(Cn2c(=O)c3cccnc3n(Cc3ccc([N+](=O)[O-])cc3)c2=O)cc1	none
O=C(O)c1ccc(Nc2nc(-c3ccc([N+](=O)[O-])cc3)nc3ccccc23)cc1	FAS-TE inh 55 | FAS-TE conf inactive
O=C(c1ccccc1SCc1ccccc1)N1CCCCCC1	none
CC1CC(C)(C)NC(=S)N1CCCC(=O)Nc1ccc(Br)cc1 (stereo not given)	none
